Records with an inconclusive call do not appear. Entries that show only a call come without a potency. Active and inactive are the calls of the source. The call rests on the fitted dose curve; in most records, active means well fitted curve in the direction sought with a large enough effect in the repeat runs; inconclusive means weak or mixed curves; inactive means no such curve, though single readings can be large; an effect the other way counts as inactive or inconclusive.
Test: A CellTox Green Cytotoxicity Assay to monitor cytotoxicity in HepG2 cells - 16 hour (AID 1224876); further: nearly all actives have a fitted effect of over 45% in size
Settings: CellTox Green fluorescence; series mostly up to 76.8 µM
Method in brief: (§1)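 Cytotoxicity was tracked as dead-cell DNA fluorescence in HepG2 cells treated with test compounds at 37 C; each time-point value comes from one kinetic series spanning 0, 8, 16, 24, 32 and 40 h.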

Question: Which Potency does the source give for `CC1=C(CC(=O)O)c2cc(F)ccc2/C1=C\c1ccc(S(C)(=O)=O)cc1` here?
Answer: inactive

Question: Which Potency does the source give for `CC(C)NCC(O)COc1ccc(CCOCC2CC2)cc1` (stereo not given) here?
Answer: inactive

Question: With `C1CCOC1` as the molecule, how does the Potency read?
Answer: inactive

Question: With `C=O` as the molecule, how does the Potency read?
Answer: inactive

Question: Which Potency does the source give for `COc1nc(C)nc(NC(=O)NS(=O)(=O)c2ccccc2OCCCl)n1` here?
Answer: inactive

Question: With `O=C(O)[C@@H]1CSCN1` as the molecule, how does the Potency read?
Answer: inactive

Question: Which Potency does the source give for `CN1CCN(C2=Nc3ccccc3Oc3ccc(Cl)cc32)CC1` here?
Answer: inactive

Question: With `CC(C)O` as the molecule, how does the Potency read?
Answer: inactive

Question: Which Potency does the source give for `CCCCCCCOC(=O)CCC` here?
Answer: inactive

Question: With `CCCCCCC` as the molecule, how does the Potency read?
Answer: inactive

Question: Which Potency does the source give for `OCCN1CCN(CCO)CC1` here?
Answer: inactive

Question: Which Potency does the source give for `O=C1CCCc2ccccc21` here?
Answer: inactive

Question: For `O=C(O)c1ccccc1Nc1cc(Cl)ccc1C(=O)O`, which cytotoxicity increase is on record?
Answer: 1.42% [at 15.8 µM] (inactive)

Question: Which Potency does the source give for `CN1CCC[C@@H]1Cc1c[nH]c2ccc(CCS(=O)(=O)c3ccccc3)cc12` here?
Answer: inactive

Question: Which Potency does the source give for `Cc1cc2nc(N)sc2cc1C` here?
Answer: inactive

Question: For `CCCNC(C)C(=O)Nc1c(C)csc1C(=O)OC` (stereo not given), which Potency is on record?
Answer: inactive

Question: For `NC1=NCC2c3ccccc3Cc3ccccc3N12` (stereo not given), which Potency is on record?
Answer: inactive

Question: With `Cc1ccc(C)c(N)c1` as the molecule, how does the Potency read?
Answer: inactive

Question: For `COC(=O)c1ccc(OC)cc1`, which Potency is on record?
Answer: inactive

Question: Which Potency does the source give for `Cc1ccsc1C(=CCCN1CCC[C@@H](C(=O)O)C1)c1sccc1C` here?
Answer: inactive

Question: Which Potency does the source give for `C=CCCC=C` here?
Answer: inactive

Question: Which Potency does the source give for `CCCCCCCCOC(=O)CCCCCCCCC(=O)OCCCCCCCC` here?
Answer: inactive

Question: With `CC1=CC(=O)CC(C)(C)C1=O` as the molecule, how does the Potency read?
Answer: inactive

Question: For `CN1CCN(c2c(F)cc3c(=O)c(C(=O)O)cn4c3c2SCC4)CC1`, which Potency is on record?
Answer: inactive

Question: For `CCC(=O)O[C@]1(C(=O)SCF)[C@H](C)C[C@H]2[C@@H]3C[C@H](F)C4=CC(=O)C=C[C@]4(C)[C@@]3(F)[C@@H](O)C[C@@]21C`, which Potency is on record?
Answer: inactive

Question: Which Potency does the source give for `CCN1CC(CCN2CCOCC2)C(c2ccccc2)(c2ccccc2)C1=O` (stereo not given) here?
Answer: inactive

Test: qHTS RealTime-Glo MT Cell Viability Assay in HepG2 cells - 32 hour (AID 1224877); further: nearly all actives have a fitted effect of over 55% in size
Settings: RealTime-Glo luminescence; series mostly up to 76.8 µM
Method in brief: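 HepG2 cells (600/well) were dispensed with RealTime-Glo reagents, incubated 5 h at 37 °C, then treated with compounds in DMSO for up to 40 h. Nonlytic NanoLuc luminescence reflecting viable cells was read at each stated time point.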

Question: For `CCCCCCCCc1ccc(S(=O)(=O)O)cc1`, which Potency is on record?
Answer: inactive

Question: Which Potency does the source give for `CC1=C(CC(=O)O)c2cc(F)ccc2/C1=C\c1ccc(S(C)(=O)=O)cc1` here?
Answer: inactive

Question: For `CC(C)NCC(O)COc1ccc(CCOCC2CC2)cc1` (stereo not given), which Potency is on record?
Answer: inactive

Question: Which Potency does the source give for `C1CCOC1` here?
Answer: inactive

Question: Which Potency does the source give for `C=O` here?
Answer: inactive

Question: For `COc1nc(C)nc(NC(=O)NS(=O)(=O)c2ccccc2OCCCl)n1`, which Potency is on record?
Answer: inactive

Question: With `O=C(O)[C@@H]1CSCN1` as the molecule, how does the Potency read?
Answer: inactive

Question: With `O=C(O)[C@@H](O)[C@H](O)[C@H](O)[C@@H](O)C(=O)O` as the molecule, how does the Potency read?
Answer: inactive

Question: Which Potency does the source give for `CN1CCN(C2=Nc3ccccc3Oc3ccc(Cl)cc32)CC1` here?
Answer: inactive

Question: For `CC(C)O`, which Potency is on record?
Answer: inactive

Question: For `CCC1(C)NC(=O)NC1=O` (stereo not given), which Potency is on record?
Answer: inactive

Question: Which Potency does the source give for `CC/C=C\CCOC(=O)C(C)C` here?
Answer: inactive

Question: Which Potency does the source give for `CCCCCCCOC(=O)CCC` here?
Answer: inactive

Question: Which Potency does the source give for `CCCCCCC` here?
Answer: inactive

Question: For `OCCN1CCN(CCO)CC1`, which Potency is on record?
Answer: inactive

Question: Which Potency does the source give for `O=C1CCCc2ccccc21` here?
Answer: inactive

Question: Which Potency does the source give for `O=C1C=CC(=O)O1` here?
Answer: inactive

Question: With `O=C(O)c1ccccc1Nc1cc(Cl)ccc1C(=O)O` as the molecule, how does the activity change, negative = cytotoxic read?
Answer: -8.29% [at 15.8 µM] (inactive)

Question: With `CCc1cc2cc(OC)c(OC)cc2c(Cc2ccccc2)n1` as the molecule, how does the Potency read?
Answer: inactive

Question: Which Potency does the source give for `CN1CCC[C@@H]1Cc1c[nH]c2ccc(CCS(=O)(=O)c3ccccc3)cc12` here?
Answer: inactive

Question: For `Cc1cc2nc(N)sc2cc1C`, which Potency is on record?
Answer: inactive

Question: Which Potency does the source give for `CCCNC(C)C(=O)Nc1c(C)csc1C(=O)OC` (stereo not given) here?
Answer: inactive

Question: For `Cc1cc(NS(=O)(=O)c2ccc(N)cc2)nc(C)n1`, which Potency is on record?
Answer: inactive

Question: With `CCCCCCCCCCCCCCCCOP(=O)([O-])OCC[N+](C)(C)C` as the molecule, how does the Potency read?
Answer: inactive

Question: Which Potency does the source give for `NC1=NCC2c3ccccc3Cc3ccccc3N12` (stereo not given) here?
Answer: inactive

Question: With `Cc1ccc(C)c(N)c1` as the molecule, how does the Potency read?
Answer: inactive

Question: For `O=C1N(c2ccccc2)c2ccccc2C1(Cc1ccncc1)Cc1ccncc1`, which Potency is on record?
Answer: inactive

Question: For `COC(=O)c1ccc(OC)cc1`, which Potency is on record?
Answer: inactive

Question: With `Cc1ccsc1C(=CCCN1CCC[C@@H](C(=O)O)C1)c1sccc1C` as the molecule, how does the Potency read?
Answer: inactive

Question: With `CC1=NN(c2cc(Cl)c(S(=O)(=O)O)cc2Cl)C(=O)C1N=Nc1ccc(S(=O)(=O)O)cc1` (stereo not given) as the molecule, how does the Potency read?
Answer: inactive

Question: For `Cc1onc(-c2ccccc2)c1C(=O)Cl`, which Potency is on record?
Answer: inactive

Question: For `CCCCCOc1ccc(C2SC(=O)NC2=O)cc1OCC` (stereo not given), which Potency is on record?
Answer: inactive

Question: With `C=CCCC=C` as the molecule, how does the Potency read?
Answer: inactive

Question: Which Potency does the source give for `CCCCCCCCOC(=O)CCCCCCCCC(=O)OCCCCCCCC` here?
Answer: inactive

Question: With `CC1=CC(=O)CC(C)(C)C1=O` as the molecule, how does the Potency read?
Answer: inactive

Question: Which Potency does the source give for `CN1CCN(c2c(F)cc3c(=O)c(C(=O)O)cn4c3c2SCC4)CC1` here?
Answer: inactive

Question: With `CCC(=O)O[C@]1(C(=O)SCF)[C@H](C)C[C@H]2[C@@H]3C[C@H](F)C4=CC(=O)C=C[C@]4(C)[C@@]3(F)[C@@H](O)C[C@@]21C` as the molecule, how does the Potency read?
Answer: inactive

Question: With `NS(=O)(=O)c1cc(-c2nn[nH]n2)c(NCc2cccs2)cc1Cl` as the molecule, how does the Potency read?
Answer: inactive

Question: For `CCN1CC(CCN2CCOCC2)C(c2ccccc2)(c2ccccc2)C1=O` (stereo not given), which Potency is on record?
Answer: inactive

Test: A CellTox Green Cytotoxicity Assay to monitor cytotoxicity in HepG2 cells - 24 hour (AID 1224878); further: nearly all actives have a fitted effect of over 45% in size
Settings: CellTox Green fluorescence; series mostly up to 76.8 µM
Method in brief: as §1

Question: For `CC1=C(CC(=O)O)c2cc(F)ccc2/C1=C\c1ccc(S(C)(=O)=O)cc1`, which Potency is on record?
Answer: inactive

Question: For `CC(C)NCC(O)COc1ccc(CCOCC2CC2)cc1` (stereo not given), which Potency is on record?
Answer: inactive

Question: With `C1CCOC1` as the molecule, how does the Potency read?
Answer: inactive

Question: For `C=O`, which Potency is on record?
Answer: inactive

Question: With `COc1nc(C)nc(NC(=O)NS(=O)(=O)c2ccccc2OCCCl)n1` as the molecule, how does the Potency read?
Answer: inactive

Question: With `O=C(O)[C@@H]1CSCN1` as the molecule, how does the Potency read?
Answer: inactive

Question: Which Potency does the source give for `O=C(O)[C@@H](O)[C@H](O)[C@H](O)[C@@H](O)C(=O)O` here?
Answer: inactive

Question: Which Potency does the source give for `CC(C)O` here?
Answer: inactive

Question: Which Potency does the source give for `CC/C=C\CCOC(=O)C(C)C` here?
Answer: inactive

Question: With `CCCCCCCOC(=O)CCC` as the molecule, how does the Potency read?
Answer: inactive

Question: Which Potency does the source give for `CCCCCCC` here?
Answer: inactive

Question: Which Potency does the source give for `OCCN1CCN(CCO)CC1` here?
Answer: inactive

Question: Which Potency does the source give for `O=C1CCCc2ccccc21` here?
Answer: inactive

Question: With `O=C1C=CC(=O)O1` as the molecule, how does the Potency read?
Answer: inactive

Question: Which cytotoxicity does the source give for `O=C(O)c1ccccc1Nc1cc(Cl)ccc1C(=O)O` here?
Answer: 9.31% [at 15.8 µM] (inactive)

Question: With `CN1CCC[C@@H]1Cc1c[nH]c2ccc(CCS(=O)(=O)c3ccccc3)cc12` as the molecule, how does the Potency read?
Answer: inactive

Question: For `Cc1cc2nc(N)sc2cc1C`, which Potency is on record?
Answer: inactive

Question: Which Potency does the source give for `CCCNC(C)C(=O)Nc1c(C)csc1C(=O)OC` (stereo not given) here?
Answer: inactive

Question: Which Potency does the source give for `NC1=NCC2c3ccccc3Cc3ccccc3N12` (stereo not given) here?
Answer: inactive

Question: With `Cc1ccc(C)c(N)c1` as the molecule, how does the Potency read?
Answer: inactive

Question: Which Potency does the source give for `O=C1N(c2ccccc2)c2ccccc2C1(Cc1ccncc1)Cc1ccncc1` here?
Answer: inactive

Question: With `COC(=O)c1ccc(OC)cc1` as the molecule, how does the Potency read?
Answer: inactive

Question: For `Cc1ccsc1C(=CCCN1CCC[C@@H](C(=O)O)C1)c1sccc1C`, which Potency is on record?
Answer: inactive

Question: With `C=CCCC=C` as the molecule, how does the Potency read?
Answer: inactive

Question: Which Potency does the source give for `CCCCCCCCOC(=O)CCCCCCCCC(=O)OCCCCCCCC` here?
Answer: inactive

Question: Which Potency does the source give for `CC1=CC(=O)CC(C)(C)C1=O` here?
Answer: inactive

Question: With `CN1CCN(c2c(F)cc3c(=O)c(C(=O)O)cn4c3c2SCC4)CC1` as the molecule, how does the Potency read?
Answer: inactive

Question: Which Potency does the source give for `CCC(=O)O[C@]1(C(=O)SCF)[C@H](C)C[C@H]2[C@@H]3C[C@H](F)C4=CC(=O)C=C[C@]4(C)[C@@]3(F)[C@@H](O)C[C@@]21C` here?
Answer: inactive

Question: Which Potency does the source give for `NS(=O)(=O)c1cc(-c2nn[nH]n2)c(NCc2cccs2)cc1Cl` here?
Answer: inactive

Question: Which Potency does the source give for `CCN1CC(CCN2CCOCC2)C(c2ccccc2)(c2ccccc2)C1=O` (stereo not given) here?
Answer: inactive

Reference: PubChem BioAssay (Tox21)
